Test results reported in ChEMBL document CHEMBL1201862, “PubChem BioAssay data set” (2004).
Hit rate of the full screen: of about 400,000 compounds, about 2,100 (0.53%) were called active. Another 14% or so got no clear call; they are omitted. The rule behind the calls is not given here. The list comes from a sample in which actives are over-represented; it also holds similar structures and randomly drawn compounds.

molecular target: Ataxin-2 (Homo sapiens) (UniProt Q99700); experiment: qHTS for Inhibitors of ATXN expression.; type: functional
Sequence (Q99700 whole entry): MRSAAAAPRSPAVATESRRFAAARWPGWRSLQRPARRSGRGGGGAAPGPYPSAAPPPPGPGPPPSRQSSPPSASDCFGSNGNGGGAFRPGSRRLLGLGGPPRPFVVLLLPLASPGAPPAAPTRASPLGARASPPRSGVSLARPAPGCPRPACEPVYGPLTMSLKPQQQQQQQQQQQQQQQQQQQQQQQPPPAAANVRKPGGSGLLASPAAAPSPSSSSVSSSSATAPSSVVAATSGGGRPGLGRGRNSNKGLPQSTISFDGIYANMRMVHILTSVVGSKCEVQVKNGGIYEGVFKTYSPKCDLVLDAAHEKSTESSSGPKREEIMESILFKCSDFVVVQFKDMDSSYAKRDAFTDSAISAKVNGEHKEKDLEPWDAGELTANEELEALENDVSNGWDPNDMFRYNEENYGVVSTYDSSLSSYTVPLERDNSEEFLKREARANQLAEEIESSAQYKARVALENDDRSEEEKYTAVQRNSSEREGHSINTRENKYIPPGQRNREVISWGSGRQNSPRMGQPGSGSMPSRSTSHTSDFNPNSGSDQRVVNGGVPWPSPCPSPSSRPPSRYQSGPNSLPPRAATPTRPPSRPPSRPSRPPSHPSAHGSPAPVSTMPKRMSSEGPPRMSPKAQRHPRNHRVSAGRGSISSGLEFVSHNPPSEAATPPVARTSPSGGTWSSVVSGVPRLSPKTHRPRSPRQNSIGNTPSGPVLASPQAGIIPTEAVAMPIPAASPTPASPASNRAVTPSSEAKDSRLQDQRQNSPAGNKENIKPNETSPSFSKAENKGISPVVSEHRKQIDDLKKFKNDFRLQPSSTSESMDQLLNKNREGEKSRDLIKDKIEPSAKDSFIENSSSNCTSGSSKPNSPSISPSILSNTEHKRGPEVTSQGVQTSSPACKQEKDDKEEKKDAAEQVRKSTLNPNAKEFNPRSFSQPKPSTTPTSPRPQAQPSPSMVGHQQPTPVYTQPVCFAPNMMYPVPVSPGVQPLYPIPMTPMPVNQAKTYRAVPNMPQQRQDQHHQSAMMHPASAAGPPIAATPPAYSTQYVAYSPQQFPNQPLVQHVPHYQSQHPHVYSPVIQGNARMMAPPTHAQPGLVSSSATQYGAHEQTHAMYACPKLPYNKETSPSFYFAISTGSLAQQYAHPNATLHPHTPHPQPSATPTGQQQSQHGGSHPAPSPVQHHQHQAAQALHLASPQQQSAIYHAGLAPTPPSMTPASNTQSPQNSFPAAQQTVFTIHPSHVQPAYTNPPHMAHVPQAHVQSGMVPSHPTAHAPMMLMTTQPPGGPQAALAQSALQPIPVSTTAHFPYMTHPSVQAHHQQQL

| Compound | Potency |
| --- | --- |
| Cn1c(-c2c(N)n(C3CCCC3)c3nc4ccccc4nc23)nc2ccccc21 | inactive |
| CCCCc1c(-c2ccc(OC)c(OC)c2)ncn1CCc1ccccc1OC | 22.4 µM (active) |
| Cc1ccc2nc3c(cc(C(=O)NC4CCCC4)c(=N)n3C(C)C)c(=O)n2c1 | inactive |
| O=C(CNCCC1=CCCCC1)Nc1ccc(N2CCCCCC2)cc1 | 25.1 µM (active) |
| N#C/C(=C\Nc1ccc2c[nH]nc2c1)c1nc(-c2ccc(Cl)cc2)cs1 | inactive |
| Cc1ccc(NC(=O)CCS(=O)(=O)c2ccccc2)cc1S(=O)(=O)N1CCOCC1 | inactive |
| CCOC(=O)c1sc(NC(=O)CSc2nc3c(cc2C#N)CCCCCC3)c(C#N)c1C | inactive |
| COc1cc(C2NC(=O)NC(c3ccccc3)=C2C(C)=O)cc([N+](=O)[O-])c1O (centres undefined) | inactive |
| Cc1cc(N2CCCC2)c(F)cc1/C=C\[N+](=O)[O-] | inactive |
| O=C(c1ccc(-n2c(SCc3cc(F)ccc3F)nc3ccccc3c2=O)cc1)N1CCOCC1 | inactive |
| CCCn1c(=N)c(C(=O)NCc2cccnc2)cc2c(=O)n3ccccc3nc21 | inactive |
| Cc1cccc2cc3c(N)c(C(=O)N4CCc5ccccc54)sc3nc12 | inactive |
| COc1cccc(C(=O)Oc2ccc3ccc(=O)oc3c2)c1 | inactive |
| CCOC(=O)c1c(NC(C)=O)sc2c(OCC(O)CNC(C)(C)C)c(Br)ccc12 (centres undefined) | 39.8 µM (active) |
| Cc1cc(O)cc2c(=O)c3ccccc3sc12 | inactive |
| COc1ccc(CCC(=O)OCC(=O)Nc2ccc(OC)c(OC)c2)cc1OC | inactive |
| Cc1ccc2nc3c(cc2c1)c(C)nn3-c1ccccc1 | inactive |
| O=C(NNC(=O)NC1CCCCC1)NC1CCCCC1 | inactive |
| O=C1Nc2ccccc2/C1=C/c1c[nH]c(-c2ccccc2)n1 | inactive |
| CC1CCc2c(sc3nc(-c4cc5ccccc5oc4=O)nc(Cl)c23)C1 (centres undefined) | inactive |
| C[C@@H]1CN([C@H](C)CO)S(=O)(=O)c2ccc(C#C[C@@H](C)O)cc2O[C@@H]1CN(C)Cc1ccc(-c2ccccc2)cc1 | 20 µM (active) |
| CC(C)N(C(=O)CS(=O)(=O)c1ccc(Cl)c(Cl)c1)C(C)C | inactive |

| Compound | Potency |
| --- | --- |
| O=C(NC(=S)N1CCN(c2ccc(C(F)(F)F)cc2[N+](=O)[O-])CC1)c1cccs1 | 39.8 µM (active) |
| CCc1nnc(NC(=O)c2nc(S(=O)(=O)Cc3ccc(C)cc3)ncc2Cl)s1 | 31.6 µM (active) |
| C#CCN1C(=O)S/C(=C\c2cc3c(cc2OC)OCO3)C1=O | inactive |
| CCCc1cc(O)nc(SCC(=O)Nc2ccc(C)c(S(=O)(=O)N3CCCCC3)c2)n1 | inactive |
| CC(=O)c1ccc(NC(=O)COC(=O)Cc2ccsc2)cc1 | inactive |
| Cc1cc(-c2cccs2)c2c(N)c(C(=O)c3ccc4c(c3)OCO4)sc2n1 | inactive |
| O=C(Cc1csc(Nc2nc(S)nc3ccccc23)n1)N1CCN(c2cccc(C(F)(F)F)c2)CC1 | inactive |
| O=C(Oc1c(CN2CCOCC2)cc(Cl)c2cccnc12)c1ccccc1F | inactive |
| Cc1cccn2c(=O)c3cc(S(=O)(=O)c4ccc(F)cc4)c(=N)n(Cc4ccco4)c3nc12 | inactive |
| CC(C)(C)OC(=O)NNc1c2ccccc2nc2ccccc12 | inactive |
| COC(=O)CN1C(=O)N/C(=C/c2cc(Cl)c(OC)c(OC)c2)C1=O | inactive |
| Cc1ccc(/C=C(\NC(=O)c2ccc(C)cc2)c2n[nH]c(S)n2)cc1 | 25.1 µM (active) |
| O=C(O)c1cc(-c2c[nH]c3ccccc23)nc2ccc3ccccc3c12 | inactive |
| O=C(N/N=C/c1c[nH]c2ccccc12)c1cc(-c2ccc(-c3ccccc3)cc2)[nH]n1 | 39.8 µM (active) |
| CN(C)c1ccc(/C=N/N2CCN(c3ccccn3)CC2)cc1 | inactive |
| Cc1nn2c(NCCN(C)C)c3c(nc2c1-c1ccccc1)CCCC3 | 35.5 µM (active) |
| COC(=O)[C@]12CCCCC=C1N(Cc1ccc(Cl)cc1Cl)C(=O)[C@H](CC(=O)N1CCN(C(=O)C3CC3)CC1)C2 | 35.5 µM (active) |
| CCOC(=O)CSC1=N/C(=C/c2ccc(-n3cncn3)cc2)C(=O)N1C(C)=O | inactive |
| COc1cc(OC)cc(C(=O)NCCCCNC(=O)c2cc(OC)cc(OC)c2)c1 | inactive |
| CC(NCc1cccc(OCc2ccccc2)c1)C(O)c1ccccc1 (centres undefined) | 25.1 µM (active) |
| Cc1cccc(N2C(=O)CC(NNc3nc4ccccc4s3)C2=O)c1 (centres undefined) | inactive |
| CCOc1ccc2nc(N3CCOCC3)nc(C)c2c1 | inactive |

| Compound | Potency |
| --- | --- |
| Cc1ccccc1OCC(=O)OCC(=O)c1ccc[nH]1 | inactive |
| COc1ccc(Br)cc1CN1CCN(c2ncccn2)CC1 | inactive |
| CN(C)Cc1c(O)ccc2c3c(c(=O)oc12)CCCCC3 | inactive |
| CC1CCc2sc(C(=O)OCC(=O)NC(C)C)cc2C1 (centres undefined) | inactive |
| CCOC(=O)c1c(C)[nH]c(C(=O)N(C)CC(=O)Nc2ccc(OCC)c(OCC)c2)c1C | inactive |
| CCN(CCNCC(O)COc1ccccc1C(C)C)c1cccc(C)c1 (centres undefined) | 39.8 µM (active) |
| CCOc1ccc(Cl)cc1S(=O)(=O)N1CCC(C(=O)NC2CC2)CC1 | inactive |
| CCCN(CC(=O)Nc1ccc(F)c(F)c1F)C(=O)CN1C(=O)NC2(CCCCC2)C1=O | inactive |
| CC/C(=N\Nc1ccc([N+](=O)[O-])cc1[N+](=O)[O-])c1ccc(O)cc1 | 8.91 µM (active) |
| COc1ccc(/C=C2\SC(=S)N(CC(=O)NNC(=O)c3ccncc3)C2=O)cc1 | inactive |
| CC[C@@H]1CC=C[C@H]2[C@H]1C(=O)N(Cc1ccccc1)[C@H]2c1ccoc1 | 35.5 µM (active) |
| CCCCNC(=O)COC(=O)c1c2c(nc3ccccc13)/C(=C\c1cccs1)CC2 | inactive |
| CS(=O)(=O)c1ccc([S+]([O-])CC(=O)OCc2ccccc2)c([N+](=O)[O-])c1 (centres undefined) | 26.7 µM (active) |
| Cc1nc2c(o1)C(=O)c1ccccc1C2=Nc1ccccc1 | 31.6 µM (active) |
| O=[N+]([O-])c1ccc(Cc2nnc(O)c3ccccc23)cc1 | inactive |
| Cc1cc(C(=O)CCl)c(C)n1CCc1ccc(F)cc1 | 37.7 µM (active) |
| COc1cc(OC)c2c(C)cc(=O)oc2c1C(CCN1CCOCC1)c1ccc2c(c1)OCO2 (centres undefined) | 20 µM (active) |
| COC(=O)c1sc2nc3c(cc2c1N)CCCC3 | inactive |
| CC(C)NC(=O)Nc1ccc2c(c1)C(=O)N([C@H](C)CO)C[C@H](C)[C@@H](CN(C)Cc1ccc(C(F)(F)F)cc1)OCCCC[C@H](C)O2 | 20 µM (active) |
| Cc1cc(-c2nc(-c3ccncc3)no2)ccc1[N+](=O)[O-] | inactive |
